# hgDAF-12 ag: H. glycines DAF-12 receptor agonists, primary screen, cell-based, luminescence, HEK293, GAL4 fusion, UAS-luciferase; Nuclear hormone receptor DAF-12 (Heterodera glycines), GAL4 fusion; HEK293 GAL4-hgDAF12 UAS-luciferase reporter, agonist luminescence; normalized to butyrate control; actives 1.8% (n = 370,000); activation, % at 6.8 µM;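 active means activation above a cutoff set at the mean of all screened compounds plus 3 SD, cut at about 10% in these data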;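 further: 0% = DMSO wells and 100% = sodium butyrate wells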
# hcDAF-12 act: H. contortus DAF-12 nuclear receptor activators, primary screen, cell-based, luminescence, HEK293, lit1-tk-luc reporter; AID 652067, 2013; actives 1.4% (n = 370,000); activation, % at 6.8 µM; HEK293 hcDAF-12 lit1-tk-luc reporter; 0% DMSO, 100% Δ7-dafachronic acid;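 active means activation above the mean of all tested compounds plus 3 SD, cut at about 5.5% in these data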;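 further: 100% = response to 3 µM Δ7-dafachronic acid high control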
# DAX1 inh-1: DAX1 (NR0B1) inhibitors on StAR promoter, primary screen, cell-based, luminescence, SF-1 (NR5A1), full-length DAX-1. inhibition, % at 6.8 µM. actives 1.1% (n = 370,000). HEK293T StAR-luciferase reporter, SF-1/DAX-1 repression relief;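 active means inhibition above the mean over all tested compounds plus 3 SD, cut at about 3.6% in these data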;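 further: 0% = DAX-1 cells with DMSO and 100% = cells lacking DAX-1 with DMSO; higher inhibition means more luminescence from relief of DAX-1 repression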
# DAX1 inh-2: DAX1 (NR0B1) inhibitors, primary screen, cell-based, HEK293, Gal4-DAX1, luciferase luminescence | Nuclear receptor subfamily 0 group B member 1 (Homo sapiens), P51843 | HEK293 Gal4-DAX1 luciferase reporter | inhibition, % at 6.75 µM | actives 0.99% (n = 340,000) | AID 504766, 2011;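 active means inhibition above the mean over all tested compounds plus 3 SD, cut at about 4.2% in these data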;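 further: 0% = DAX1-transfected cells with DMSO and 100% = empty-vector control cells with DMSO; inhibition shows as a rise in luminescence from relieved DAX1 repression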
# Target sequence (P51843 207-470 limits assumed): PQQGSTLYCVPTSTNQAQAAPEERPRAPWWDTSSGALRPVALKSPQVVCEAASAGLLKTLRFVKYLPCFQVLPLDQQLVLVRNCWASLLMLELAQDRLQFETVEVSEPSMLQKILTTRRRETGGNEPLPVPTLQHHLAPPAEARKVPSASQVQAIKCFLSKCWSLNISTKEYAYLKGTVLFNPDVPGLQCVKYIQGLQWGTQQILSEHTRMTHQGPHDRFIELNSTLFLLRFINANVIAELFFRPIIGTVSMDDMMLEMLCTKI
# ssDAF12 agonist: S. stercoralis DAF-12 nuclear receptor activators, primary screen, cell-based, luminescence, HEK293, GRIP1 co-expression, lit1-tk-luc; Nuclear hormone receptor DAF-12 (Strongyloides stercoralis); HEK293 ssDAF-12/GRIP1 lit1-tk-luc reporter; % of 3 µM dafachronic acid response; activation, % at 6.8 µM; actives 1% (n = 370,000);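 active means activation above the mean over all tested compounds plus 3 SD, cut at about 0.9% in these data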;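 further: 0% = DMSO-only wells and 100% = 3 µM delta7-dafachronic acid wells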
# LXR ag: LXR agonists, Gal4 luciferase reporter, confirmation, counter-screen for hcDAF-12 agonist project, cell-based, luminescence, HEK293, H. contortus campaign; shares compounds with hcDAF-12 act; HEK293 Gal4-LXR tk-luc reporter, 24 h; normalized: DMSO 0%, positive control 100%; activation, % at 6.8 µM; 3,400 tested, under 10 active;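 active means mean percent activation of the reporter above a cutoff set as the average over tested compounds plus their standard deviation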
# hcDAF12 ag: H. contortus DAF-12 receptor agonists, confirmation, cell-based, luminescence, HEK293, lit1-tk-luc, triplicate; shares compounds with hcDAF-12 act; HEK293 hcDAF-12 lit1-tk-luc reporter; % of Δ7-dafachronic acid response; activation, % at 6.8 µM; actives 61% (n = 3,400);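 active means mean activation across triplicate tests above the threshold derived from the earlier primary screen, cut at about 5.5% in these data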;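 further: 0% = DMSO only wells and 100% = 3 µM Δ7-dafachronic acid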
# * marks the source's active call; other numbers are inactive results; nt = no result given. Rows were chosen to be rich in hits. Some 4.1% of all compounds tested hit in one or more screens of this group.
SMILES,hgDAF-12 ag,hcDAF-12 act,DAX1 inh-1,DAX1 inh-2,ssDAF12 agonist,LXR ag,hcDAF12 ag
Cc1ccccc1NC(=O)/C(C#N)=C\c1ccsc1,7,7.4*,0,1,-1,0,6.9*
Fc1ccc(C2Nc3cccc4cccc(c34)N2)cc1,4,7.1*,-1,1,0,0,3
c1ccc2c(c1)nc(-c1ccncc1)n2CCNc1nc(CN2CCCCC2)cs1,0,1,0,1,-1,nt,nt
Cn1cc(-c2nnc(-c3ccccc3)o2)c2ccccc21,17*,7.9*,3,4,1.3*,2,18*
O[C@@H]1C[C@H](c2ccc(Cl)cc2)N(Cc2cccs2)C[C@H]1n1cc(C2CC2)nn1,-1,-2,0,0,-1,nt,nt
CC(=O)N1CCN(C2=Nc3ccccc3Sc3ccccc32)CC1,-1,-3,0,nt,-1,nt,nt
Cc1cc(C)n2cc(-c3ccc(Cl)cc3)c(C(=O)O)c2n1,8,10*,3,1,1.4*,1,9.3*
CCn1cc(C(=O)NCc2ccc(C)cc2)c(=O)c2cc(S(=O)(=O)N(C)C)ccc21,-2,-1,0,0,-1,nt,nt
C=CCn1c(COc2ccccc2)nnc1SCc1ccc(C#N)cc1,0,-1,-1,0,-1,nt,nt
Nc1ccccc1C(=O)N/N=C1/C2CN3CCN(C2)CC1(Cc1ccccc1)C3,8,2,2,4.5*,0,nt,nt
Cc1ccc(NC(=O)Nc2nc3ccc(S(C)(=O)=O)cc3s2)cc1,-2,-3,0,-1,-1,nt,nt
O=C(N/N=C/c1ccccc1)C(O)c1ccccc1 (configuration not stated),0,6.7*,0,0,0,0,5.6*
O=C(c1cccc(Cl)c1)N1CCC(=O)N(C(CO)Cc2ccccc2)CC1 (configuration not stated),-1,-1,0,-1,-1,nt,nt
O=C(Nc1nc2ccccc2s1)c1cnccn1,13*,7.5*,4.0*,1,1,1,6.6*
CS(=O)(=O)c1ccccc1-c1nc(-c2ccc(C(F)(F)F)cc2)no1,1,-3,-1,-1,-2,nt,nt
CCn1c(=NC(=O)c2ccco2)sc2cccc(F)c21,13*,12*,2,2,1,1,8.4*
CC(=O)OCc1nc2ccccc2s1,12*,7.7*,4.0*,2,0,1,12*
O/C(=C\c1nc2ccccc2[nH]1)c1cccs1,12*,8.5*,1,1,1.0*,0,8.1*
Cc1ccc(NC(=O)COC(=O)/C=C/c2cccc(Cl)c2)cc1S(=O)(=O)N1CCOCC1,0,8.7*,0,1,0,0,0
CCC(NC(=O)CCCN1C(=O)COc2ccc(C)cc21)c1ccccc1 (configuration not stated),-5,-2,-1,nt,-2,nt,nt
Cn1c(=N)n(CC(=O)c2ccc(Br)s2)c2ccccc21,12*,14*,3,4,2.8*,2,16*
O=S1(=O)c2c(cccc2N2CC[C@@H](O)C2)OCCCN1C1CC1,2,-1,-1,nt,-1,nt,nt
COc1ccc(-n2ncc(N(C)n3cccc3)c(Cl)c2=O)cc1,12*,6.8*,3.9*,2,0,1,4
O=C(NC(Cc1c[nH]c2ccccc12)C(=O)N/N=C/c1cccc2ccccc12)c1cccs1 (configuration not stated),0,-2,-1,0,-1,nt,nt
CCn1c(COc2cccc3cccnc23)nnc1SCC(=O)OC,-2,0,0,0,-2,nt,nt
SMILES,hgDAF-12 ag,hcDAF-12 act,DAX1 inh-1,DAX1 inh-2,ssDAF12 agonist,LXR ag,hcDAF12 ag
CCCCN(C)C(=O)C1CCN(S(=O)(=O)c2ccc3[nH]c(=O)oc3c2)CC1,1,1,-1,nt,0,nt,nt
CCCC(=O)N1CCC1(C)C(=O)NS(=O)(=O)c1ccc(C(C)(C)C)cc1 (configuration not stated),0,-1,0,nt,-1,nt,nt
Cc1cc(C)n2nc(Nc3ccccc3)cc2n1,2,7.2*,1,1,0,0,11*
COc1cc(NC(=O)c2cc(C(C)C)on2)c(OC)cc1Cl,2,4,0,0,0,nt,nt
CC(=O)c1c(C)[nH]c(C(=O)COC(=O)C2CC2)c1C,-2,-1,0,1,-1,nt,nt
CCOc1ccc(-n2c(=O)c3sccc3n(CC(=O)NCC3CCCO3)c2=O)cc1 (configuration not stated),-2,1,0,0,-2,nt,nt
CCOC(=O)CC1(Cc2ccccc2)Oc2ccccc2O1,5,1,0,nt,-1,nt,nt
COC(=O)[C@]12C[C@H](CC(=O)NCCCN3CCCC3=O)C(=O)N(CCC3=CCCCC3)C1=C[C@H](C(C)(C)C)O[C@@H]2C,-1,2,0,nt,-1,nt,nt
CN(C)CCNC(=O)c1cccc2nc3cccc(F)c3nc12,-1,18*,-4,1,1.5*,1,14*
Cc1cc(NCCOCCO)n2ncc(-c3ccc(Cl)cc3)c2n1,10,6.7*,3.7*,4,1.0*,1,6.8*
CN1CCN(C(=O)c2cc3sc4ccccc4c3s2)CC1,13*,7.3*,4.5*,nt,0,1,5
COc1ccc(/C(C)=N/Nc2nc3ccccc3nc2C)cc1OC,9,8.4*,2,5.1*,0,0,0
O=[N+]([O-])c1cccc(COc2cccc(CO)c2)c1,9,0,2,1,-1,nt,nt
COc1ccc2nc(NC(=O)c3ccco3)sc2c1,6,4,1,-3,-1,nt,nt
C/C(=N\NC(=O)c1n[nH]c2c1CCC2)c1ccco1,8,11*,1,nt,0,1,5
O=c1oc2c(O)cccc2cc1-c1nc2ccccc2[nH]1,9,8.1*,2,-1,0,1,3
O=C(Nc1ccc(Cl)cc1Cl)c1ccc(Br)o1,8,8.2*,1,2,0,1,6.4*

# Screening results (PubChem)
